# For some assays here: Potency and affinity values are given separately.
# What was measured:
# Set-up in all cases: scale not given: direction of the effect not stated beside the values
# [1] = molecular target: Protein translocase subunit SecA (Escherichia coli (strain K12)) (UniProt P10408); test: Assay to Identify E. coli SecA ATPase Inhibitors; format: functional; conditions: 30 µM
# [2] = molecular target: T1, Ubiquitin-activating enzyme e1, putative (Leishmania donovani (strain BPK282A1)) (UniProt E9BSI1); test: Leishmania donovani Ubiquitin Activating Enzyme (LdE1); format: functional; conditions: 30 µM
# T1 sequence (whole entry): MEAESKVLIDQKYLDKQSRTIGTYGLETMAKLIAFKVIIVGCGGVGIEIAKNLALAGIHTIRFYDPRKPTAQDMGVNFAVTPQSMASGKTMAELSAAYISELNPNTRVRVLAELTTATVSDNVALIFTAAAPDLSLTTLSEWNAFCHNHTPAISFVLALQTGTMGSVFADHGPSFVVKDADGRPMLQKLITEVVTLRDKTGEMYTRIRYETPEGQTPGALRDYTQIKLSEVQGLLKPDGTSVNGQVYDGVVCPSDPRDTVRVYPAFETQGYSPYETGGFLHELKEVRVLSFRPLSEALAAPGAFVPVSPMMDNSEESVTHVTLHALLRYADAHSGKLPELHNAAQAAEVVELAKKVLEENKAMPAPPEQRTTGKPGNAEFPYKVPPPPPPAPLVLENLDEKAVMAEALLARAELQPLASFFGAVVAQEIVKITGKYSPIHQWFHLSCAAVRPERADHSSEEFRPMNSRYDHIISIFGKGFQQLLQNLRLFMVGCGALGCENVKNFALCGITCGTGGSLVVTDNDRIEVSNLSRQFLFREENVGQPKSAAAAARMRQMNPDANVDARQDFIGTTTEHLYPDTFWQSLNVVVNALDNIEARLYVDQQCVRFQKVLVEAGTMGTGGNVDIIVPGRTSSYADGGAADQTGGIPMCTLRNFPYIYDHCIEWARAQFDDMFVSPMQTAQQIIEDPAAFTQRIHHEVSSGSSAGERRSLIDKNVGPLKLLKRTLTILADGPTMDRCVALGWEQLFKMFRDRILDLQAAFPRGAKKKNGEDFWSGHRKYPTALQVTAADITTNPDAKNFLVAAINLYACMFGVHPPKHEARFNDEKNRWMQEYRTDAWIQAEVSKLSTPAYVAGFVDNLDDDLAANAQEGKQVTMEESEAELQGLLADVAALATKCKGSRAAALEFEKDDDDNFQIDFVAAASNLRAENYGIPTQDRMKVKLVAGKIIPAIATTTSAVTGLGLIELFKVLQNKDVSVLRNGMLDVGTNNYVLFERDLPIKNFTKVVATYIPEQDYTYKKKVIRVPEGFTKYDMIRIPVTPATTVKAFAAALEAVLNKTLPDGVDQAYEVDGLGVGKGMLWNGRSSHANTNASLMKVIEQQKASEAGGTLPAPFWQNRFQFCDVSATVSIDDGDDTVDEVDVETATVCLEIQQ
# [3] = molecular target: AMP-activated protein kinase, AMPK (Homo sapiens) (UniProt P54646+O43741+P54619+Q9UGJ0+Q9Y478+Q13131+Q9UGI9); test: AMP-dependent Kinase enzyme assay. An in vitro enzyme assay that detects ADP turnover that is directly proportional to AMPK activity. This uses naive AMPK that is activated during the assay with MK-8722; format: functional; conditions: 30 µM
# [4] = molecular target: Sialic acid-binding Ig-like lectin 9 (Homo sapiens) (UniProt Q9Y336); test: Hs-Siglec9 ALPHAscreen SOP 20170721; conditions: 10 µM
# Trypanosoma cruzi = test: Trypanosoma cruzi phosphomannomutase and mannose-1-phosphate guanylyltransferase assay; format: functional; conditions: 10 µM
# [5] = molecular target: T2, Arginase-2, mitochondrial (Homo sapiens) (UniProt P78540); test: in vitro enzyme assay to detect the production of urea directly proportional to the activity of Arginase II; format: functional; conditions: 33.3 µM; note: in the data most compounds retested in dose-response had high values
# T2 sequence (whole entry): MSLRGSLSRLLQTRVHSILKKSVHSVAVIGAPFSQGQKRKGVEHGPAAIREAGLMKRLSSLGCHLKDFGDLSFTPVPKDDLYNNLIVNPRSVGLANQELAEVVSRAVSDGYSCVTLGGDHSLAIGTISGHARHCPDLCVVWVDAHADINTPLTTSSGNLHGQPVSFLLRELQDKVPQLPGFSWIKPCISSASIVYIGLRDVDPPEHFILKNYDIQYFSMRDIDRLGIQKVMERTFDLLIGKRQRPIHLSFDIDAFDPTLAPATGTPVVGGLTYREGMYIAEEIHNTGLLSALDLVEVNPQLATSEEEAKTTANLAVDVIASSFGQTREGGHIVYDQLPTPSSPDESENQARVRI
# [6] = molecular target: T3, Proteasome subunit beta (Trypanosoma cruzi) (UniProt O96673); test: Trypanosoma cruzi proteasome chymotrypsin-like activity (TcProtChymo) assay.; note: in the data most compounds retested in dose-response had high values; format: functional; conditions: 9.37 µM
# T3 sequence (whole entry): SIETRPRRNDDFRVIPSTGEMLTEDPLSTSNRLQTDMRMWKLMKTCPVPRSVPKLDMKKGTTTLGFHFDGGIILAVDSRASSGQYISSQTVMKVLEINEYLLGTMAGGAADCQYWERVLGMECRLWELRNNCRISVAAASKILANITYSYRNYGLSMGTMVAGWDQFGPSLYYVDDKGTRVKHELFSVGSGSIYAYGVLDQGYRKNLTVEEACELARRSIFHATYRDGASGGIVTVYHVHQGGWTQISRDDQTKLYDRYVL
# Homo sapiens = organism: Homo sapiens; test: To identify inhibition of the IFN signalling (Jak-Stat) pathway via expression of an eGFP reporter gene under the control of an IFN-stimulated response element (ISRE) containing MxA promoter.; format: functional; conditions: 30 µM
# [7] = molecular target: T4, Tyrosyl-tRNA synthetase, putative (Trypanosoma cruzi (strain CL Brener)) (UniProt Q4DSP6); test: Trypanosoma cruzi tyrosyl tRNA synthetase (TcYRS) _High Tyrosine SOP; format: functional; conditions: 30 µM; note: in the data most compounds retested in dose-response had high values
# T4 sequence (whole entry): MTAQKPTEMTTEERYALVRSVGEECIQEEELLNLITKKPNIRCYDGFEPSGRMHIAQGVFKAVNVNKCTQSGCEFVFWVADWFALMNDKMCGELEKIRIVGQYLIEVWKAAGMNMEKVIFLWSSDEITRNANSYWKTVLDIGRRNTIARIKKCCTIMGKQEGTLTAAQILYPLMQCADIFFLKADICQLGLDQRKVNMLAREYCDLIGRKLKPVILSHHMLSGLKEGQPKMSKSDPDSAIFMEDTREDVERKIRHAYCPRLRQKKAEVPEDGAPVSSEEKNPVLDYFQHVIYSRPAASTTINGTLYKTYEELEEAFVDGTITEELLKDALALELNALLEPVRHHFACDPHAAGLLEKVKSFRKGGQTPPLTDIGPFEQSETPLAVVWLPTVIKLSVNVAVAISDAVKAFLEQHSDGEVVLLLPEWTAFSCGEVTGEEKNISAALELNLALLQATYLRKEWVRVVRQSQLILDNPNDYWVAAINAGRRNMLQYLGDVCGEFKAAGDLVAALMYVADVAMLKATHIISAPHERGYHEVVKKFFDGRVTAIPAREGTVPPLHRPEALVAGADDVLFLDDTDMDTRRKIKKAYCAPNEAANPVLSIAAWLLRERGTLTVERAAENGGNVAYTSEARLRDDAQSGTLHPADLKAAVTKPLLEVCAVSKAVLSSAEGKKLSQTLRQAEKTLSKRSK
# [8] = molecular target: T4, Tyrosyl-tRNA synthetase, putative (Trypanosoma cruzi (strain CL Brener)); test: Trypanosoma cruzi tyrosyl tRNA synthetase (TcYRS) SOP; format: functional; conditions: 30 µM
# [9] = molecular target: Chromo domain-containing protein 1 (Saccharomyces cerevisiae (strain ATCC 204508 / S288c) (Baker's yeast)) (UniProt P32657); test: ScCHD-1 Enzyme Inhibition Assay; format: functional; conditions: 30 µM; note: in the data most compounds retested in dose-response had high values
# Chromo domain-containing protein 1 (Saccharomyces cerevisiae (strain ATCC 204508 / S288c) (Baker's yeast)), sequence (P32657 whole entry, the tested form may be a part): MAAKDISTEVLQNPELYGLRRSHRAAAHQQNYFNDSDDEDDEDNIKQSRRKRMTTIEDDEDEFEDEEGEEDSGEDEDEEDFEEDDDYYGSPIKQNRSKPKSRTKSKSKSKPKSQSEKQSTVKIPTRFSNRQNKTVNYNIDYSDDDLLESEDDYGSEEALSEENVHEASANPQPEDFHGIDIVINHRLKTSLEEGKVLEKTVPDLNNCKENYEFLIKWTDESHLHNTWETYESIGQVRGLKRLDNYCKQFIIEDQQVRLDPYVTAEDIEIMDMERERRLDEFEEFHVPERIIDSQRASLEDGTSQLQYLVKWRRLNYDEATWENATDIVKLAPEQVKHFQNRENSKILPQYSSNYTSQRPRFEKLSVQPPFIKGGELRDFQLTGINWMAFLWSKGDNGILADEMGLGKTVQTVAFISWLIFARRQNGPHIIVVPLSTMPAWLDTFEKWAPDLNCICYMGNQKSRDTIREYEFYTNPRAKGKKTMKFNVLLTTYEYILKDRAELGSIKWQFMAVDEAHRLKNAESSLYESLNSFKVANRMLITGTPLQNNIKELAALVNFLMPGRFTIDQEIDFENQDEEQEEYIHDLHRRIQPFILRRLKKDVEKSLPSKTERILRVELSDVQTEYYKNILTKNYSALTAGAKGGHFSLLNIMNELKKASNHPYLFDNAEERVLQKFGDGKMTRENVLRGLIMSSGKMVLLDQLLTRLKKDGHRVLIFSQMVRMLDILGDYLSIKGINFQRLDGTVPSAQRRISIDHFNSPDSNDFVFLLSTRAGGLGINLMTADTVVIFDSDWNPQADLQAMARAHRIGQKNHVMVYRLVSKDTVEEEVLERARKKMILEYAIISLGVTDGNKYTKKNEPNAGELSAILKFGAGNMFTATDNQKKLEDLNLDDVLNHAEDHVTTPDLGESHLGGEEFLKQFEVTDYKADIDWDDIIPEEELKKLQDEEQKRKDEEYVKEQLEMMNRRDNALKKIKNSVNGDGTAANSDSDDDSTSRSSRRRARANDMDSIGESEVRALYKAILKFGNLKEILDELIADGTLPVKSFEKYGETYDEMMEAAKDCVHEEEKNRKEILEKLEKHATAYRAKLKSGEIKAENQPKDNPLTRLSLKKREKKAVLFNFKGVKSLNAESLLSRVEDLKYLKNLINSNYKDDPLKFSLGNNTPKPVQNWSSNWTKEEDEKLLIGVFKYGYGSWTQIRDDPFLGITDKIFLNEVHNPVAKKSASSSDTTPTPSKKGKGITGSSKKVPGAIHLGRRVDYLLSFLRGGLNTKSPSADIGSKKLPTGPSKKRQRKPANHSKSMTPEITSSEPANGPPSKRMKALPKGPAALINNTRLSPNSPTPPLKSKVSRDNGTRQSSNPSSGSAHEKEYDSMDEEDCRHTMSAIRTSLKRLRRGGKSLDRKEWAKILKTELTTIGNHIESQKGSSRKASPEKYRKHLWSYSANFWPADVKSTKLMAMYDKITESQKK
# Sialic acid-binding Ig-like lectin 9 (Homo sapiens), sequence (Q9Y336 whole entry): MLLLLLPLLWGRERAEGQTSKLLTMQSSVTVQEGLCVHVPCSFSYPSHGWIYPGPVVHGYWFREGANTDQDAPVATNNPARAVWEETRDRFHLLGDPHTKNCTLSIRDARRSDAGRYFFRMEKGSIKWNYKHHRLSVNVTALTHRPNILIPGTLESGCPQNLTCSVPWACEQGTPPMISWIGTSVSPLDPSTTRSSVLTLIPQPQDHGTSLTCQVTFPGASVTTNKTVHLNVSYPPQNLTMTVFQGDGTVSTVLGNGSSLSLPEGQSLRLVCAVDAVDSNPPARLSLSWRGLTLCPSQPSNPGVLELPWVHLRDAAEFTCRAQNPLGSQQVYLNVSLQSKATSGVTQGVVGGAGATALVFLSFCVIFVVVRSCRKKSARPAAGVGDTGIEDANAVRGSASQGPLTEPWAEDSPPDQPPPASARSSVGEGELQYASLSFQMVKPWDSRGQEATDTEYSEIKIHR
# Protein translocase subunit SecA (Escherichia coli (strain K12)), sequence (P10408 whole entry): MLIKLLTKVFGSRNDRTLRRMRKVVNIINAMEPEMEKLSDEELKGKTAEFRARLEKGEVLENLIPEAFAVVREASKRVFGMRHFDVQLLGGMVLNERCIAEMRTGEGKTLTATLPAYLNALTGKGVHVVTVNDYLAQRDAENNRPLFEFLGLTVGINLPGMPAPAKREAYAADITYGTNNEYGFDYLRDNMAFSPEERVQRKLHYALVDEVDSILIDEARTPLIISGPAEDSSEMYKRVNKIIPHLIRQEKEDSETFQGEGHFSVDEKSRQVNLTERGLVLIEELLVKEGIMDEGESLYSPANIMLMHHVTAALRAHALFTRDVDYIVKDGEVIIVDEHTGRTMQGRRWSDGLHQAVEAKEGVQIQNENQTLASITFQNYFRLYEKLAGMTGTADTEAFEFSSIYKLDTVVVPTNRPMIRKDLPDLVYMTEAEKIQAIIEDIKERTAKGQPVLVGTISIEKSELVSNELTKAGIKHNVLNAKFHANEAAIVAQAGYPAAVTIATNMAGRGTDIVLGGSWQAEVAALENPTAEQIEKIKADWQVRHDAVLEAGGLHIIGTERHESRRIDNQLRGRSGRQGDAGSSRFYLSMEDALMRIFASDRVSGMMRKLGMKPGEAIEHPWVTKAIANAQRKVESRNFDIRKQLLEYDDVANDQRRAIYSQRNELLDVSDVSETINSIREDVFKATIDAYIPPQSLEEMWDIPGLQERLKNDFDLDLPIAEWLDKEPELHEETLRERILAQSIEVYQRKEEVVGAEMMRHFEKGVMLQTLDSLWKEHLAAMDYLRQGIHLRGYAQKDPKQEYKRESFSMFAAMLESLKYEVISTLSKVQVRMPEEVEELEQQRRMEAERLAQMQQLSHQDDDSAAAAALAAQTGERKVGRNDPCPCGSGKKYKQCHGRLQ
SMILES,Percent Effect [1],Percent Effect [2],Percent Effect [3],Percent Effect [4],Percent Effect (Trypanosoma cruzi),Percent Effect [5],Percent Effect [6],Percent Effect (Homo sapiens),Percent Effect [7],Percent Effect [8],Percent Effect [9]
CS(=O)(=O)NCC1CCCN(Cc2ccc(F)c3cccnc23)C1 (stereo not given),-1.47%,2.6%,-1.1%,10.8%,-2.06%,-4.14%,18.5%,16.9%,5.38%,13.6%,3.65%
COc1ccc(-c2noc(C(=O)NCCN3CCCCC3)n2)cc1OC,-7.28%,14.7%,-14.8%,5.74%,8.25%,-18.8%,1.85%,6.7%,3.17%,-5.13%,-13.9%
Cc1cccc(CNC2CCCc3c2cnn3C)c1 (stereo not given),2.29%,-5.41%,-6.19%,5.27%,5.38%,0%,3.6%,-2.08%,0.493%,6.17%,-2%
CCOCC(O)CN1CCN(C(=O)c2ccc(OC)cc2F)CC1 (stereo not given),-4.94%,18.2%,-0.292%,4.59%,1.87%,2.85%,0.676%,13.6%,7.77%,14.6%,-9.36%
NC(=O)c1cnn2c1NCC(CNCCCOc1ccccc1F)C2 (stereo not given),-2.54%,5.26%,0.424%,14.6%,3.38%,-1.15%,0.167%,2.29%,9.31%,12.2%,-10.9%
CNC(=O)CCc1cc(C)nc(C2CCCN2)c1 (stereo not given),-6.62%,14.9%,6.02%,1.63%,2.17%,-3.02%,6.08%,-9.75%,2.15%,11.7%,-23.7%
Cc1nn(CC(C)C)c(N(C)C)c1CNCc1cccnc1N(C)C,-4.49%,5.41%,-8.59%,3.17%,-9.34%,-6.41%,7.75%,6.14%,1.48%,3.7%,-5.66%
CCc1c(C)nc2n(c1=O)CC(C(=O)Nc1nccs1)CS2 (stereo not given),-7.87%,13%,-4.33%,-3.77%,5.62%,5.81%,7.31%,4.32%,3.17%,14.1%,-7.44%
COC(=O)c1cccc(NS(=O)(=O)c2cnc(NC(C)=O)s2)c1,1.56%,6.67%,-2.6%,1.81%,-6.09%,-8.63%,17.4%,-6.95%,3.17%,0%,-6.88%
CNC(=O)CCc1cc(C)nc(C2CCCN2)n1 (stereo not given),-2.12%,-1.35%,6.23%,2.54%,-1.78%,3.02%,5.62%,13.2%,3.23%,-3.9%,6.64%
